What all share (experiment): PBM binding z-score (relative to random genomic background probes); higher = stronger binding; sequences stand for … in GC…GCGATTGACAGCGTAGAATGAAGG
Test [1] has as its system FXR:RXRa (NR concentration 270 nM, RXRa partner concentration 90 nM). In short, it runs like this:
(§1)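 Each nuclear receptor dimer, without ligand, was incubated for 1 h on custom Agilent 4×180K protein-binding microarrays. Binding was detected with antibodies against each partner (one per run), and scanned fluorescence was regression-normalized. The binding z-scores are referenced to random human genomic background probes.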

Test [2] concerns LXRa:RXRa (NR concentration 270 nM, RXRa partner concentration 90 nM). The method, boiled down:
as §1

Test [3] deals with LXRa homodimer (NR concentration 270 nM). In short, it runs like this:
as §1

In test [4] the test system is LXRb:RXRa (NR concentration 270 nM, RXRa partner concentration 90 nM). The method, boiled down: as §1
The test system of test [5] is LXRb homodimer (NR concentration 270 nM). The method, boiled down: as §1
Test [6] has as its system PPARa:RXRa (NR concentration 270 nM, RXRa partner concentration 90 nM). The method, boiled down: as §1
Test [7] deals with PPARg:RXRa (NR concentration 180 nM, RXRa partner concentration 90 nM). The method, boiled down:
as §1

Test [8] concerns PPARg:RXRa 270nM:90nM, anti-RXR (NR concentration 270 nM, RXRa partner concentration 90 nM). The method, boiled down:
as §1

Test [9] concerns PPARg:RXRa 30nM:10nM, anti-RXR (NR concentration 30 nM, RXRa partner concentration 10 nM). The method, boiled down: as §1
Test [10] deals with PPARg:RXRa 90nM:30nM, anti-RXR (NR concentration 90 nM, RXRa partner concentration 30 nM). The method, boiled down:
as §1

Test [11] relates to PPARg:RXRa DBDmut IVT, anti-RXR (DBD mutation: RXRa K156A/R161A, NR concentration 270 nM, RXRa partner concentration 90 nM). In short, it runs like this: as §1
Test [12] relates to PPARg:RXRa IVT, anti-PPARg (NR concentration 270 nM, RXRa partner concentration 90 nM). The method, boiled down:
as §1

The subject of test [13] is PPARg DBDmut:RXRa IVT, anti-PPARg (DBD mutation: PPARg1 K132A/R137A, NR concentration 270 nM, RXRa partner concentration 90 nM). The method, boiled down: as §1
The subject of test [14] is PPARg DBDmut IVT, anti-PPARg (DBD mutation: PPARg1 K132A/R137A, NR concentration 270 nM). In short, it runs like this: as §1
Test [15] concerns PPARg homodimer (NR concentration 180 nM). The method, boiled down:
as §1

In test [16] the test system is PXR:RXRa (NR concentration 270 nM, RXRa partner concentration 90 nM). In short, it runs like this:
as §1

The test system of test [17] is PXR homodimer (NR concentration 270 nM). The method, boiled down:
as §1

Test [18] has as its system RARa:RXR (NR concentration 270 nM, RXRa partner concentration 90 nM). In short, it runs like this: as §1
Test [19] concerns RARa homodimer (NR concentration 270 nM). In short, it runs like this:
as §1

The test system of test [20] is RARb:RXRa (NR concentration 270 nM, RXRa partner concentration 90 nM). The method, boiled down:
as §1

Regarding CCAACTAGGTCACCGGAAGGTCAAAGTCCGCATG, the PBM binding z-score in test [1] stood at 6.49; in [2], 5.96; in test [3], 5.35; in [4], 5.35; in [5] it was 1.43; in test [6], 5.81. Besides, the PBM binding z-score was determined as 9.14 in test [7]; 7.51 in [8]; 5.79 in [9]; 6.94 in [10]; 8.42 in test [11]; 8.36 in test [12]. In addition, the PBM binding z-score in test [13] came out at 0.902; in test [14] it was 1.2; in [15], 9.32; in test [16], 6.17; in [17], 2.46; in test [18] it was 7.7. For the same sequence, the PBM binding z-score was 4.05 in test [19] and 5.15 in [20].
For the sequence GCTTGTAGATCGAGGTTAAGAAAGACTAAGCTAA, the PBM binding z-score was 0.262 in test [1]; 1.09 in [2]; -0.228 in test [3]; 0.65 in test [4]; -0.682 in test [5]; 1.68 in test [6]. Moreover, the PBM binding z-score in test [7] is -0.0308; in [8], 0.648; in [9], -0.204; in test [10] it was 0.479; in test [11], 0.155; in [12] it was 0.569. In addition, the PBM binding z-score in test [13] is -0.125; in [14], 0.233; in test [15], 0.235; in test [16], 0.519; in test [17] it was -0.12; in test [18], 1.03. For the same sequence, the results for the PBM binding z-score in [19] and in [20] were 0.293 and 0.634, respectively.
For TCTTGTAGATAAATAGAGGTTAAGAAAGTGCGCT, the PBM binding z-score in test [1] was 1.41; in test [2] it was 3.4; in [3], 1.55; in test [4] it was 1.9; in test [5], 0.214; in test [6] it was 1.73. Further, the PBM binding z-score in [7] came out at 0.624; in test [8] it was 1.83; in test [9], 2.94; in test [10], 2.84; in [11], 2.53; in test [12], 0.875. Further, the PBM binding z-score in test [13] worked out at 1.18; in [14] it was 0.956; in [15] it was 0.0767; in [16] it was 2.77; in test [17], 0.529; in [18] it was 1.8. The PBM binding z-score in test [19] was determined as 1.33; in [20], 0.915.
In the case of TAGCCTAGGTCTTTCAGGGGCCAGTATAGAAAGC, the PBM binding z-score in test [1] is -0.49; in [2], -0.379; in test [3], -0.527; in test [4], -0.066; in test [5], -0.296; in test [6] it was -0.263. Moreover, the PBM binding z-score in test [7] is -0.284; in [8] it was -0.623; in test [9], -0.57; in test [10], -0.453; in test [11], -0.411; in [12], 0.431. Further, the PBM binding z-score in test [13] is -0.836; in test [14], 0.0901; in test [15] it was -0.27; in [16] it was -0.417; in [17], -0.804; in test [18], -0.214. The results for the PBM binding z-score in test [19] and in [20] were -1.24 and 0.577, respectively.
AGTCAAAGTCCATCTAGGTAACGTAAGATATGCT: the PBM binding z-score in test [1] was 0.0265; in [2], -0.375; in test [3], 0.0157; in test [4] it was -0.0801; in test [5], -0.0793; in test [6], 0.13. Besides, the PBM binding z-score in test [7] is 0.685; in [8], 0.325; in [9], 0.277; in [10], 0.00564; in test [11], 0.353; in test [12] it was 2.15. In addition, the PBM binding z-score was 1.24 in test [13]; 0.675 in test [14]; -0.173 in [15]; -0.246 in test [16]; 0.131 in test [17]; 0.0232 in [18]. Moreover, the PBM binding z-score in test [19] stood at 0.0654; in test [20], 1.37.
On to ACTTACGGGTCAACGAGGTTATAGTACGCGTATA, for which the PBM binding z-score stood at 6.84 in test [1]; 5.12 in [2]; 1.1 in test [3]; 4.53 in test [4]; 0.951 in test [5]; 5.76 in test [6]. Further, the PBM binding z-score in test [7] turned out to be 5.66; in test [8] it was 5.72; in test [9], 2.24; in [10], 4.29; in [11] it was 3.12; in test [12] it was 4.22. The PBM binding z-score was 1.99 in test [13]; 1.76 in [14]; 2.88 in test [15]; 5.39 in test [16]; 4.31 in test [17]; 5.61 in test [18]. The figures for the PBM binding z-score in [19] and in test [20] were 1.04 and 4.13, respectively.
Regarding CGAACTAGGTCAGAACAGGAAAGTGAAGGATGAT, the PBM binding z-score in test [1] was 0.901; in test [2], 0.447; in test [3] it was -0.258; in test [4], 0.38; in test [5], -0.116; in test [6], 3.21. Besides, the PBM binding z-score was 5.08 in test [7]; 4.29 in [8]; 1.92 in [9]; 3.33 in [10]; 7.16 in [11]; 6.78 in test [12]. For the same sequence, the PBM binding z-score in test [13] was 2.1; in test [14] it was 0.812; in test [15], 0.835; in test [16], 0.0929; in test [17], -0.161; in [18] it was 0.482. For the same sequence, the PBM binding z-score in test [19] is -0.00201; in test [20], 2.72.

The record behind these values is the supplement of paper PMC6555819.
